Experimental data reported in PubChem BioAssay.

Target: Torsin-1A-interacting protein 1 (Homo sapiens) (UniProt Q5JTV8)
Test: LAP1 binders from COS7 cell lysate, primary screen, small-molecule microarray, 635/667 nm fluorescence (AID 1116)
Conditions: COS7-hLAP1 lysate binding, 635 nm fluorescence, higher = more signal

Torsin-1A-interacting protein 1 (Homo sapiens), sequence (Q5JTV8 whole entry, looked up): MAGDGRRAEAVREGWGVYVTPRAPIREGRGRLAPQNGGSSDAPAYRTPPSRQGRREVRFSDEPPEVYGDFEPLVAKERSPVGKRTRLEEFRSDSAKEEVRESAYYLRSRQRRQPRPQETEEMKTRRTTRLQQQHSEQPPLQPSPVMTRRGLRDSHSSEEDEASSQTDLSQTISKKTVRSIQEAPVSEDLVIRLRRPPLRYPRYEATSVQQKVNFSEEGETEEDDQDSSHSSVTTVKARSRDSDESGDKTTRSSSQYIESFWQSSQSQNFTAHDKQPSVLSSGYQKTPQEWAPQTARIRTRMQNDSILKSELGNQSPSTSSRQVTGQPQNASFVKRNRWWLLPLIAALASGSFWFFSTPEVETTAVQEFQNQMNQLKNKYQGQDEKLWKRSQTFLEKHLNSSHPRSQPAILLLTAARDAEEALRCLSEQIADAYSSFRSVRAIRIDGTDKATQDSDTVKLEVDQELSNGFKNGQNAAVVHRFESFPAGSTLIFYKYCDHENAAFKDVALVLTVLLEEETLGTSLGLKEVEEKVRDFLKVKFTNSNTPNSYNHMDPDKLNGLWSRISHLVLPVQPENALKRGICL

Compound	composite z-score
[N-]=[N+]=Nc1ccccc1C[C@@]1(C(=O)N2CCOCC2)N=C(c2ccc(OCCCO)cc2)O[C@@H]1c1ccccc1	1.43
[N-]=[N+]=Nc1ccccc1C[C@]1(C(=O)O)COC(c2ccc(OCCCO)cc2)=N1	-0.811
COCCOC(=O)N1C(=O)[C@@]2(c3cc(C#CC4=CCCCC4)ccc31)[C@H](c1ccccc1OCCO)N1[C@H](c3ccccc3)[C@H](c3ccccc3)OC(=O)[C@H]1[C@@H]2C(=O)N1CCN(c2ncccn2)CC1	0.0174
O=C1O[C@@H](c2ccccc2)[C@@H](c2ccccc2)N2[C@@H](c3ccc(OCCO)cc3)[C@]3(C(=O)Nc4ccc(C#CC5=CCCCC5)cc43)[C@@H](C(=O)NC[C@H](O)c3ccccc3)[C@H]12	1.12
[N-]=[N+]=Nc1ccccc1C[C@]1(C(=O)NCCN2CCOCC2)COC(c2ccc(OCCCO)cc2)=N1	0.101
O=C1OCCC=C[C@H]2OC34C=CCN(Cn5nnc6ccccc65)C(=O)[C@H]3N(CCCO)C(=O)[C@@H]4C12 (stereo not given in full)	0.879
CC(C)[Si](C#C[Si](C(C)C)(C(C)C)C(C)C)(O[C@H](c1ccccc1)c1cn(Cc2ccccc2)nn1)C(C)C	0.352
CC(C)N1C(=O)C[C@@](C(=O)O)(c2ccc([N+](=O)[O-])cc2)[C@H]1c1ccc(CO)cc1	0.335
C=CCC(OC(C)=O)[C@@H]1[C@@H](N(Cc2ccc(-c3ccccc3)cc2)C(=O)c2ccc(-c3ccccc3)cc2)c2cc(OCCCO)ccc2N1C(=O)c1ccc2ccccc2c1 (stereo not given in full)	0.0403
COc1ccc([Si](C)(C)[C@@H]2[C@@H](CCO)O[C@]3(C(=O)N(Cc4ccccc4)c4ccc(N5CCOC5=O)cc43)[C@H]2C)cc1	0.855
[N-]=[N+]=Nc1ccccc1C[C@]1(C(=O)NCC(O)CO)COC(c2ccc(OCCCO)cc2)=N1 (stereo not given in full)	2.01
CN(C)CCCCCCNC(=O)[C@@H]1C[C@@H]2C(=O)N3CCC[C@H]3C(=O)N2[C@@H]1c1cccc(OCCO)c1	2.07
CCOC(=O)C[C@H]1[C@H](OC(=O)c2cc3ccccc3oc2=O)[C@@H](NC(=O)c2ccccc2)c2cc(OCCCO)ccc2N1C(=O)c1ccccc1	0.203
O=C1C2C=CC(C(O)c3cccc(O)c3)N(Nc3ccc([N+](=O)[O-])cc3)C2C(=O)N1c1ccccc1 (stereo not given)	0.26
C=CC[C@@]1(C(=O)NCCCOC)N=C(c2ccc(OCCCO)cc2)O[C@@H]1c1ccccc1	2.89
CCCCC(=C=CC[C@H](O)c1ccc(OCCO)cc1)CCO	0.92
C=C(C(=O)CC[C@H](OC(=O)c1ccccc1-c1ccccc1C(=O)O)c1cccc(OCCO)c1)C(C)C	-0.126
COC(=O)[C@]1(CCS(=O)(=O)c2ccccc2)N=C(c2ccc(OCCCO)cc2)O[C@@H]1c1ccccc1N=[N+]=[N-]	0.815

Compound	composite z-score
C=C(/C(=C/C[C@H](OC(=O)c1ccncc1)c1ccc(CO)o1)c1cnc2ccccc2c1)C(C)C	0.854
CC[C@@H]1C=C(C(=O)O)[C@H](c2ccc(C#N)cc2)N1S(=O)(=O)c1ccc(C)cc1	2.47
CCCCCCCCCCC(O)C1C=CC2C(=O)N(c3ccccc3)C(=O)C2N1Nc1ccc(C#N)cc1 (stereo not given)	1.47
CC[C@@H]1C=C(C(=O)O)[C@H](c2ccccc2)N1S(=O)(=O)c1ccc(C)cc1	0.599
O=C1O[C@H](c2ccccc2)[C@H](c2ccccc2)N2[C@H]1[C@@H](C(=O)O)[C@]1(C(=O)Nc3ccc(C#CCCO)cc31)[C@H]2c1ccccc1OCCO	0.182
O=C1C2C=CC(C(O)c3ccco3)N(Nc3ccccc3F)C2C(=O)N1c1ccccc1 (stereo not given)	0.942
COc1ccc([Si](C)(C)[C@@H]2[C@@H](CCO)O[C@]3(C(=O)N(Cc4cccc(NC(=O)[C@H](C)O)c4)c4ccccc43)[C@H]2C)cc1	0.999
CC(C)N1C(=O)C[C@@](C(=O)NC2CC2)(c2ccc([N+](=O)[O-])cc2)[C@H]1c1ccc(CO)cc1	-0.315
Oc1ccc2cc[n+](Cc3cc4c(cc3Br)OCO4)cc2c1	-0.346
CCOC(=O)C[C@H]1[C@H](OC(=O)c2ccc(-c3ccccc3)cc2)[C@@H](NC(=O)CC(C)C)c2cc(OCCCO)ccc2N1C(=O)c1ccc2ccccc2n1	-0.289
CCCCC(CC)C(O)C1C=CC2C(=O)N(c3ccccc3)C(=O)C2N1Nc1ccccc1F (stereo not given)	0.928
CCOC(=O)C[C@H]1[C@H](OC(=O)c2ccccc2-c2ccccc2)[C@@H](NC(=O)c2ccc3ccccc3n2)c2cc(OCCCO)ccc2N1C(=O)Cc1ccc(OC)cc1	0.781
COCCCNC(=O)[C@@]1(CCC(=O)OC(C)(C)C)N=C(c2ccc(OCCCO)cc2)O[C@H]1c1ccccc1N=[N+]=[N-]	2.32
OCCCC1=CC(c2ccc(CN3CCCC3)cc2)N(Cc2cc3c(cc2Br)OCO3)CC1 (stereo not given)	1.17
CCOC(=O)C[C@H]1[C@H](OC(=O)Cc2ccc3c(c2)OCO3)[C@@H](NC(=O)C2CCCCC2)c2cc(OCCCO)ccc2N1C(=O)c1ccccc1	0.653
COCC(=C=CC[C@H](O)c1ccccc1OCCO)C[C@H](O)c1ccccn1	-0.191
[N-]=[N+]=NCc1ccccc1[C@@H]1OC(c2ccc(OCCCO)cc2)=N[C@]1(CCS(=O)(=O)c1ccccc1)C(=O)O	0.953
